Assay [1] is described as follows: compound effects on lung adenocarcinoma cell viability – A549, calcein-AM fluorescence, 48 h, basal, profiling panel (AID 1162). Also: test concentration not given here. Particulars: higher = more signal.
Assay [2] can be described thus: compound effects on differentiated 3T3-L1 adipocyte viability – cell-based, 3T3-L1 adipocytes, calcein-AM fluorescence, 48 h, basal, profiling panel (AID 1163). Also: test concentration not given here. Particulars: 3T3-L1 adipocytes viability, higher = more signal.
Assay [3] can be described thus: compound effects on hepatocellular carcinoma cell viability – HepG2, calcein-AM fluorescence, 48 h, basal, profiling panel (AID 1164). Also: test concentration not given here. Particulars: higher = more signal.
A short description of assay [4]: compound effects on multiple myeloma cell viability – MM1S, calcein-AM fluorescence, 48 h, basal, profiling panel (AID 1165).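 Also: viability of MM1S multiple myeloma cells under basal unstimulated conditions; test concentration not given here.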 Particulars: higher = more signal.
Assay [5] is described as follows: calcein-AM signal in unstimulated myeloma cells – cell-based, calcein-AM fluorescence, 48 h, PK04 Diversity Set, profiling panel (AID 1166).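 Also: cells grown under basal conditions without added stimulus; test concentration not given here.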 The settings on record: RPMI8226 myeloma viability, higher = more signal.
The nature of assay [6]: JC-1 mitochondrial signal, unstimulated HepG2 cells – cell-based, JC-1 fluorescence, 24 h, 100 nL compound, profiling panel (AID 1167). Also: test concentration not given here. Particulars: HepG2 mitochondrial potential, higher = more signal.
Assay [7] can be described thus: JC-1 mitochondrial signal, unstimulated adipocytes – cell-based, JC-1 fluorescence, 3T3-L1 adipocytes, 24 h, 100 nL compound, profiling panel (AID 1168). Also: test concentration not given here. The settings on record: JC-1 mitochondrial fluorescence, higher = more signal, called active from +8 up or from −8 down.
Assay [8] is described as follows: JC-1 mitochondrial signal, unstimulated myeloma cells – cell-based, JC-1 fluorescence, RPMI8226, 24 h, 100 nL compound, profiling panel (AID 1169). Also: test concentration not given here. The settings on record: JC-1 mitochondrial potential fluorescence, higher = more signal.
Assay [9] is described as follows: JC-1 mitochondrial signal, unstimulated MM1S myeloma – cell-based, JC-1 fluorescence, 24 h, 100 nL compound, profiling panel (AID 1170). Also: test concentration not given here. The settings on record: MM1S mitochondrial potential, higher = more signal.
Assay [10] can be described thus: resazurin metabolic signal in A549 cells – cell-based, resazurin fluorescence, 24 h, PK04 Diversity Set, profiling panel (AID 1171). Also: test concentration not given here. Particulars: A549 viability, higher = more signal, called active from +8 up or from −8 down. (In general: The colour change of resazurin is a common sign of viable cells or microbes.)
A short description of assay [11]: resazurin metabolic signal in HepG2 cells – cell-based, resazurin fluorescence, 24 h, PK04 Diversity Set, profiling panel (AID 1172). Also: test concentration not given here. Particulars: HepG2 viability, higher = more signal.
Assay [12] can be described thus: budding yeast growth changes without added modifier – OD600, strain BY4716, 24 h, basal condition, primary screen (AID 1173). The settings on record: S. cerevisiae BY4716 growth, OD600, 24 h; higher = more signal, called active from +8 up or from −8 down.
Assay [13] can be described thus: viability profiling in MM1S myeloma cells – cell-based, resazurin fluorescence, basal, 24 h, PK04 Diversity Set, profiling panel (AID 1174). Also: test concentration not given here. Particulars: higher = more signal, called active from +8 up or from −8 down.
Assay [14] concerns the target Dihydroorotate dehydrogenase (quinone), mitochondrial (Plasmodium falciparum (isolate 3D7)) (UniProt Q08210). Kind of assay: inhibition of P. falciparum DHODH – biochemical, C-terminal His tag, absorbance 600 nm, primary screen (AID 1175).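 Also: recombinant parasite enzyme with a five histidine tag at its C terminus; test concentration not given here.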 Particulars: PfDHODH enzyme, DCIP absorbance 600 nm; higher = more signal, called active from +8 up or from −8 down.
Assay [15] can be described thus: inhibition of PAO1 biofilm formation – strain PAO1, LB-PBS medium, absorbance 600 nm, primary screen (AID 1176). Also: test concentration not given here. The settings on record: P. aeruginosa PAO1 growth/biofilm, A600, 12 h; higher = more signal.
The nature of assay [16]: growth modulation of vineyard yeast isolate – strain RM11-1a, OD600, basal, 24 h, primary screen (AID 1177).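 Also: cultures grown under basal conditions with no added stressor; test concentration not given here.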 Particulars: S. cerevisiae RM11-1a growth, OD600, 24 h; higher = more signal, called active from +8 up or from −8 down.
Assay [17] is described as follows: growth of efflux-deficient E. coli DRC39 – strain DRC39, OD650, 24 h, E. coli filamentation inducers, primary screen (AID 1178).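 Also: growth measured as culture turbidity by optical density at 650 nm; test concentration not given here.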 Particulars: E. coli DRC39 acrAB, higher = more signal, called active from +8 up or from −8 down.
A short description of assay [18]: growth of efflux-deficient E. coli DRC39 – strain DRC39, OD650, 48 h, E. coli filamentation inducers, primary screen (AID 1179).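 Also: screen aims at cell division blockers that make cells filament.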 The settings on record: E. coli DRC39 delta-acrAB growth, higher = more signal, called active from +8 up or from −8 down.
The nature of assay [19]: viability profiling in RPMI8226 myeloma cells – cell-based, resazurin fluorescence, basal, 24 h, PK04 Diversity Set, profiling panel (AID 1180).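 Also: RPMI8826 multiple myeloma cell line at 5000 cells per well; test concentration not given here.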 Particulars: higher = more signal.
Assay [20] deals with E3 ubiquitin-protein ligase XIAP (Homo sapiens) (UniProt P98170). Kind of assay: small molecules binding XIAP protein – biophysical, small-molecule microarray, fluorescence 635 nm, primary screen (AID 1181).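 Also: score merges 667 nm emission and signal to noise over triplicate slides.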 The settings on record: higher = more signal.
Sequence of E3 ubiquitin-protein ligase XIAP (Homo sapiens) (P98170 whole entry, looked up): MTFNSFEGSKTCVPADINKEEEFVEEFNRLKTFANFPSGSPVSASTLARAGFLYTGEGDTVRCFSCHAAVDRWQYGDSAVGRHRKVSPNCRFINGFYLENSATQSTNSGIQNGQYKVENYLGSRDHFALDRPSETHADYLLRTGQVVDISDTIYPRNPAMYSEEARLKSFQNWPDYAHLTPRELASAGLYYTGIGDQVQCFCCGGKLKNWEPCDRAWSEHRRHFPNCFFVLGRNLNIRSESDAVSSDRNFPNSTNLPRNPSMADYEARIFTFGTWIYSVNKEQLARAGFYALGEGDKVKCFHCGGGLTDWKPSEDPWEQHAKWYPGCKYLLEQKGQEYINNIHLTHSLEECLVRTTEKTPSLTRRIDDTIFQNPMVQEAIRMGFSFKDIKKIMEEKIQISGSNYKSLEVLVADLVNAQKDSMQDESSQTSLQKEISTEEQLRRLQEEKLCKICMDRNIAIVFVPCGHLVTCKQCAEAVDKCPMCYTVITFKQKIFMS

These results are taken from PubChem BioAssay.

The source made the active and inactive calls. Unless noted, no rule for the calls is given here.

Sequence of Dihydroorotate dehydrogenase (quinone), mitochondrial (Plasmodium falciparum (isolate 3D7)) (Q08210 whole entry, looked up): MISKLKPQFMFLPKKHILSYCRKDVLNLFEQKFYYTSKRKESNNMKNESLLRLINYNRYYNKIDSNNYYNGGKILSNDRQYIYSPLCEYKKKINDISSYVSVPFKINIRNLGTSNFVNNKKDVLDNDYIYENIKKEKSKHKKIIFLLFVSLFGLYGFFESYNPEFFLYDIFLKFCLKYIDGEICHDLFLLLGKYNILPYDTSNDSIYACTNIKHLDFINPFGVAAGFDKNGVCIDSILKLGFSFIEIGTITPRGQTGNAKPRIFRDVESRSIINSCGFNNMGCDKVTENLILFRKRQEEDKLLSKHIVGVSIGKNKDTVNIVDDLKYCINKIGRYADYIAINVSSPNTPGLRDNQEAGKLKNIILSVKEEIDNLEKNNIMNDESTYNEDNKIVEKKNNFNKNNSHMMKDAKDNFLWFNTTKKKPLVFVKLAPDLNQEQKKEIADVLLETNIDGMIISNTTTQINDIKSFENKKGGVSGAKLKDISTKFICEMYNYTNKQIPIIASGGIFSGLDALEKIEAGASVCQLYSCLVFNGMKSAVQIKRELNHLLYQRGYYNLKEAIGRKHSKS

In the case of `CC(CCC(=O)OC[C@H]1O[C@H](C#Cc2ccccc2)C=C[C@@H]1Oc1ccc(C)cc1)=NO[C@H](C)c1cn([C@@H]2COC[C@H]2O)nn1`, the z-score in assay [1] is 1.28; in assay [2] it was 0.0119; in assay [3] it was 0.669; in assay [4], -1.57; in [5] it was -2; in assay [6] it was -0.662. The z-score in [7] was -4.6e-05 (inactive); in assay [8] it was -0.072; in [9], -1.1; in assay [10] it was -1.25 (inactive); in assay [11] it was -0.458; in assay [12], -0.174 (inactive). In addition, the z-score is -1.7 (inactive) in [13]; 1.12 (inactive) in assay [15]; -2.02 (inactive) in [16]; -0.698 (inactive) in assay [17]; -0.651 (inactive) in assay [18]; -0.474 in assay [19]. For the same compound, the composite z-score is -2.12 (inactive) in assay [14] and -0.0793 in assay [20].
Regarding `O=C1C=C[C@@H](O)[C@@H]2[C@@H]3C(=O)N(C4CCCCC4)C(=O)[C@@H]3CC[C@@H]12`, the z-score in assay [1] is -0.0763; in assay [2], 0.351; in assay [3], -0.602; in assay [4] it was -1.88; in assay [5], -2.19; in assay [6], 1.23. In addition, the z-score in assay [7] is -0.58 (inactive); in [8], -0.733; in assay [9], -1.54; in [10] it was 0.269 (inactive); in assay [11], -0.295; in assay [12], -1.28 (inactive). The z-score in assay [13] is -1.45 (inactive); in assay [15], -0.601 (inactive); in assay [16], 0.246 (inactive); in assay [17], -0.292 (inactive); in assay [18], -0.191 (inactive); in assay [19], -1.31. The composite z-score in assay [14] was -0.168 (inactive); in assay [20], -0.269.
As for `CCOC(=O)[C@H](CC(C)C)NC(=O)CCC1CC(OC(=O)NCc2ccc3c(c2)OCO3)CC2(CCCC(COC(=O)NCCc3ccc(Cl)cc3)O2)O1` (stereo not given in full), the z-score was 0.0432 in assay [1]; -0.179 in assay [2]; 0.0309 in assay [3]; -0.986 in assay [4]; 0.415 in [5]; -0.253 in [6]. Moreover, the z-score in assay [7] is 0.526 (inactive); in assay [8], -0.966; in assay [9], -0.238; in assay [10], 0.39 (inactive); in assay [11], 0.538; in assay [12], -0.723 (inactive). Besides, the z-score in assay [13] is 0.984 (inactive); in [15], -0.151 (inactive); in [16] it was -0.166 (inactive); in assay [17] it was 0.337 (inactive); in assay [18], -0.294 (inactive); in assay [19], 1.13. Also, the results for the composite z-score in [14] and in [20] were -0.704 (inactive) and -0.157, respectively.
With `C#CCCCON=C1C[C@@H](O)[C@@H](O)[C@@H]2[C@@H]3C(=O)N(C[C@@H]4CCCO4)C(=O)[C@@H]3CC[C@H]12`, the z-score is -0.549 in [1]; -0.614 in assay [2]; -1.28 in assay [3]; 0.266 in assay [4]; 0.0556 in assay [5]; -0.241 in assay [6]. Further, the z-score in assay [7] was -0.792 (inactive); in [8] it was 0.489; in assay [9] it was -0.149; in assay [10] it was 0.019 (inactive); in [11], -0.344; in assay [12], 0.767 (inactive). Besides, the z-score in [13] is -0.448 (inactive); in assay [15], 0.0001 (inactive); in [16] it was 0.364 (inactive); in assay [17], -0.145 (inactive); in [18], 0.212 (inactive); in [19], -0.179. Moreover, the values for the composite z-score in assay [14] and in assay [20] were 0.347 (inactive) and -0.122, respectively.
As to `C#CCCCON=C1C[C@@H](O)[C@@H](O)[C@@H]2[C@@H]3C(=O)N([C@@H](C)c4ccccc4)C(=O)[C@@H]3CC[C@@H]12`, the z-score was 0.241 in assay [1]; -0.532 in assay [2]; -0.47 in [3]; -0.597 in assay [4]; -0.337 in assay [5]; -0.998 in assay [6]. The z-score is -0.377 (inactive) in assay [7]; 0.462 in assay [8]; -0.968 in assay [9]; -0.378 (inactive) in assay [10]; -0.121 in assay [11]; 0.858 (inactive) in assay [12]. The z-score was -0.521 (inactive) in [13]; 0.237 (inactive) in [15]; 0.604 (inactive) in assay [16]; -0.612 (inactive) in assay [17]; -0.245 (inactive) in assay [18]; -0.245 in assay [19]. The composite z-score in [14] is 0.579 (inactive); in assay [20], -0.124.
